Where a structure was tested more than once in an assay, its records may differ in their call. Calls of active or inactive are those of the source. How the source made its calls: active means hit-call score of the fitted dose curve at least 0.9, where 1 is the maximum; inactive means score below 0.9.
read-out: Cytochrome P450 (CYP1A1), CYP1A1 (gene 1543); experiment: LTEA_HepaRG_CYP1A1: Life Technologies and Expression Analysis (LTEA) Assay for Cytochrome P450 (CYP1A1) using HepaRG (AID 2283454); conditions: mRNA level, 48 h; actives raise or lower the signal
Protocol: LTEA_HepaRG is a cell based, multiplexed-readout assay that uses HepaRG, a human liver cell line, with measurements taken at 48 hours after chemical dosing on a 96-well plate.LTEA_HepaRG_CYP1A1 is one of 102 assay component(s) measured in the LTEA HepaRG cell culture assay. It is a marker of NR mediated metabolism.Data from the assay component LTEA_HepaRG_CYP1A1 was analyzed into 1 endpoint. This assay endpoint, LTEA_HepaRG_CYP1A1, was analyzed with bidirectional fitting relative to DMSO as the negative control and baseline of activity. Using a type of inducible reporter, measures of mRNA induction for gain or loss-of-signal activity can be used to understand regulation of transcription factor activity. To generalize the intended target to other relatable targets, this assay endpoint is annotated to the cyp intended target family, where the subfamily is xenobiotic metabolism.
A total of 1060 chemcials from the ToxCast library were tested in eight-point concentration-response experiments. Cell culture and cytotoxicity assays were conducted at Thermo Fisher Scientific's Custom Services facility (Madison, WI). A single lot of human HepaRG cells (Thermo Fisher Scientific, Frederick, MD) was used for the cell culture experiments. 96-well format collagen type I coated plates of human HepaRG cells were prepared using established methods. Briefly, cryopreserved HepaRG cells were thawed, plated at a density of approximately 100,000 cells/well in HepaRG Thaw, Plate, and General Purpose media (HPRG770, Thermo Fisher Scientific), and incubated for 48 hours. 0.5% DMSO was selected as vehicle control to balance the requisite need of DMSO in HepaRG cultures to maintain differentiation (for example, baseline metabolism, proportions of hepatocytes vs. cholangiocytes), while enabling further hepatic receptor pathway activation (for example, PXR and CAR) in response to chemical exposure. 48 hours after plating, the culture medium was replaced with HepaRG Serum-Free Incudtion Media. Cells were exposed to each test chemical in duplicate and maintained in CO2 incubators for another 48 hours. Chemical plates were thawed to room temperature and 200x concentrations of treatment groups were prepared. 8-point conentration-reponse curves were made with the highest exposure at 100 uM, followed by half-log dilutions, all in 0.5% DMSO. Each test plate contained variouse controls, induction positive controls (1mM phenobarbital), cytotoxicity positive controls ([…] aflatoxin B1), vehicle controls (0.5% DMSO), and total lysis controls (0.5% DMSO). Cell morphology images were taken using an Essen IncuCyte FLR automated microscope, with six 96-well plates imaged in about 24 minutes. Images were captured and exported and JPEG files. Spent culture media was transfered to black-well plates for the LDH assay, and remaining media was sorted at -80 C for later use. Cells were treated with RLT buffer and frozen until shipped for gene expression analysis. Total RNA was isolated from the cell suspension in 75 uL of Buffer RLT (Qiagen, Germantown, MD 20874) by Quintiles/Expression Analysis (Durham, NC) using a custom isolation procedure. Total RNA from each plate well was transferred to a preamplification plate. Fluidigm's 96.96 Dynamic ArrayTM (Fluidigm, Amsterdam, the Netherlands) technology was used for gene expression analyses by quantitative reverse transcription polymerase chain reaction (qRT-PCR, performed by Quintiles/Expression Analysis, Durham, NC)89. Standard TaqManTM Assays (Applied Biosystems/ThermoFisher Scientific, Foster City, CA) were used to assess the expression of 93 genes selected based on their selectivity and sensitivity to important hepatic receptors known to be modulated by environmental chemicals; importance in human hepatocyte functionality; and hepatotoxicity. […]

| SMILES | AC50 | outcome |
| --- | --- | --- |
| CC(=O)NC1(c2cccc(F)c2)CCN(CC[C@@]2(c3ccc(Cl)c(Cl)c3)CN(c3ccccc3)C(=O)CO2)CC1 | 20 µM (active) |  |
| OCCC(F)(F)C(F)(F)C(F)(F)C(F)(F)C(F)(F)C(F)(F)F | 84.4 µM (active) |  |
| CCN(CC)CCNc1ccc(CNC=O)c2sc3ccc(OC)cc3c(=O)c12 | 4.07 µM (active) |  |
| CCOC(=O)CC(O)(CC(=O)OCC)C(=O)OCC |  | inactive |
| CC1=C(/C=C/C(C)=C/C=C/C(C)=C/C(=O)O)C(C)(C)CCC1 | 35.9 µM (active) |  |
| O=C(O)c1ccccc1C(c1ccc(O)cc1)c1ccc(O)cc1 |  | inactive |
| CC(=O)CC(C)(C)O |  | inactive |
| N#C[C@@H]1CC(F)(F)CN1C(=O)CNC1CC2CCC(C1)N2c1ncccn1 (stereo not given in full) | 72.1 µM (active) |  |
| CCCCCCCCCCCCc1ccccc1S(=O)(=O)O | 30.6 µM (active) |  |
| NC(=O)N(O)[C@@H]1C=C[C@H](Oc2cccc(Oc3ccc(F)cc3)c2)C1 | 27.3 µM (active) |  |
| C#C[C@]1(O)CC[C@H]2[C@@H]3CCC4=CC(=O)CC[C@@H]4[C@H]3CC[C@@]21C |  | inactive |
| Cc1oc(-c2ccccc2)nc1CCOc1ccc(C[C@H](Nc2ccccc2C(=O)c2ccccc2)C(=O)O)cc1 | 11.4 µM (active) |  |
| Oc1cc2ccccc2c2ccccc12 | 30.7 µM (active) |  |
| C[C@@H]1C[C@H]2[C@@H]3CCC4=CC(=O)C=C[C@]4(C)[C@@]3(F)[C@@H](O)C[C@]2(C)[C@@]1(O)C(=O)COP(=O)(O)O |  | inactive |
| CC(C)(C)CC(C)(C)c1ccc(O)c(-n2nc3ccccc3n2)c1 | 41 µM (active) |  |
| Nc1cccc2c(N)cccc12 | 9 µM (active) |  |
| CCCCCCC(=O)O | 59.9 µM (active) |  |
| Cc1cc(C)c(O)c(C)c1 | 50 µM (active) |  |
| CN1CCN(c2ccccc2/C=C2\SCCN(c3ccc(Cl)c(Cl)c3)C2=O)CC1 | 1.56 µM (active) |  |
| O=c1c(-c2ccc(O)cc2)coc2cc(O)ccc12 |  | inactive |

| SMILES | AC50 | outcome |
| --- | --- | --- |
| CC(C)(C)c1cccc(C(C)(C)C)c1O |  | inactive |
| CCCCCCCCOC(=O)CCCCCCCCC(=O)OCCCCCCCC | 30.3 µM (active) |  |
| CCCOC(=O)c1ccc(O)cc1 |  | inactive |
| CCC(=C(c1ccc(O)cc1)c1ccc(OCCN(C)C)cc1)c1ccccc1 | 93.3 µM (active) |  |
| O=C(O)Cc1cc(I)c(Oc2cc(I)c(O)c(I)c2)c(I)c1 |  | inactive |
| CCCCCCCCC(=O)O |  | inactive |
| O=[N+]([O-])c1ccc(O)cc1 | 78.2 µM (active) | inactive |
| CCCCCCCCCCCCCCCS(=O)(=O)Oc1ccccc1 | 11.4 µM (active) |  |
| CCCCCCCC(=O)O |  | inactive |
| CCCCC(CC)COC(=O)CCCCC(=O)OCC(CC)CCCC (stereo not given) |  | inactive |
| CN1CCC[C@H]1c1cccnc1 | 70.6 µM (active) |  |
| CN(C)C=O |  | inactive |
| CCCCCCCCCCCCN1CCCC1=O | 68.2 µM (active) |  |
| COC(=O)CCCCC(=O)OC |  | inactive |
| c1ccc2c(c1)ccc1ccccc12 | 50 µM (active) |  |
| OC1CCCCC1 |  | inactive |
| CC(O)CO (stereo not given) |  | inactive |
| CCCOc1sc(C(=O)N2CCC(c3cc(CN)ccc3F)CC2)c(C)c1Br |  | inactive |
| CC[C@H](C)[C@@H](C(=O)O)n1sc2ccccc2c1=O | 50 µM (active) |  |

— PubChem BioAssay (EPA / NIEHS)
